# Sampled rows, rich in hits. Any-hit rate of the full collection: about 9.4%.
# FLuc counter – qHTS profiling assay for firefly luciferase inhibitor/activator using purifed enzyme and Km concentrations of substrates (counterscreen for miR-21 project). Potency, µM (titrated, usually from 57.5 µM), without a hit: top-dose activity change, negative = inhibition, hits mostly inhibitors. Luciferin 4-monooxygenase (Photinus pyralis), P08659. 360,000 tested, 6.9% active. purified FLuc, Km substrates, luminescence inhibition;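 also: plate controls were vehicle for no effect and reference inhibitor for full effect; nearly all actives have a fitted effect of over 55% in size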
# Target sequence (P08659 whole entry, looked up): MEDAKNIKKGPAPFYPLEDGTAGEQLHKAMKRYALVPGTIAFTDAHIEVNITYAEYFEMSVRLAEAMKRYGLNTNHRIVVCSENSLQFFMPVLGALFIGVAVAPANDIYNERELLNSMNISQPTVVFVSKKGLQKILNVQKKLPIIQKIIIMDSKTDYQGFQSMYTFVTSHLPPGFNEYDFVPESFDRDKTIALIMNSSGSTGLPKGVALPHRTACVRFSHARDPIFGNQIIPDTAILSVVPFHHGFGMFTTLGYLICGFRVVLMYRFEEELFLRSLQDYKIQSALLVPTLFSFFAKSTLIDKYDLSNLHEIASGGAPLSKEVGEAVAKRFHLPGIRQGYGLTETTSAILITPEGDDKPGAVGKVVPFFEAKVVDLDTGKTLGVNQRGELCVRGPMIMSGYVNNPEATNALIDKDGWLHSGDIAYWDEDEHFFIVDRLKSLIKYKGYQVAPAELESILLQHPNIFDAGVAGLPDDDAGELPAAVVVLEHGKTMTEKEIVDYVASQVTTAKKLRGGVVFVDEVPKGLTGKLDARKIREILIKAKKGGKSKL
#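 Biochemical qHTS of compounds, final roughly 60 µM downward over six points, against 10 nM purified firefly luciferase using Km concentrations of substrates (10 uM D-luciferin, 10 uM ATP) in Tris acetate pH 7.5 buffer; luminescence output.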
# ELG1 genotox – qHTS screen for small molecules that induce genotoxicity in human embryonic kidney (HEK293T) cells expressing luciferase-tagged ELG1; Potency, µM (top dose mostly 46 µM), for the others: top-dose activity change, positive = activation, usual class: activators; 330,000 tested, 1.3% active; HEK293T ELG1-luciferase reporter, luminescence, 16 h; also: % of control where 0% means no effect; nearly all actives have a fitted effect of over 60% in size
#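 DMSO vehicle served as control against compound-treated ELG1-luciferase HEK293T cells; exposure lasted 16 hr at 37 °C and 5% CO2, followed by ONE-Glo luminescence detection after 30 min.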
# NPC1 promoter act – qHTS Assay for NPC1 Promoter Activators; AID 485313, 2010; Huh7 NPC1 promoter luciferase reporter, 24 h; 320,000 tested, 2.4% active; Potency, µM (top dose mostly 9.22 µM), for inactives: at the highest dose activation, actives largely listed as activators; also: % of control where 0% means no effect; nearly all actives have a fitted effect of over 60% in size
#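 Luminescence read-out of NPC1 promoter-driven luciferase in stably transfected Huh7 cells; compounds delivered in DMSO and left 24 h at 37C, 5% CO2, qHTS titration format.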
# ELG1 repair inh – qHTS screen for small molecules that inhibit ELG1-dependent DNA repair in human embryonic kidney (HEK293T) cells expressing luciferase-tagged ELG1. HEK293T ELG1-luciferase reporter, luminescence, 16 h; DNA damage induced by 5-fluorouridine. Potency, µM (top dose mostly 46.1 µM), inactives show at the highest dose activity change, negative = inhibition, actives largely listed as inhibitors. 330,000 tested, 2.3% active; also: % is scaled to controls: 0 for no effect and ±100 for the full control effect; nearly all actives have a fitted effect of over 55% in size
#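 Quantitative HTS, concentration-response format. 2,000 cells/well co-treated with 5-fluorouridine and compound, 16 hr in 5% CO2 at 37 °C; ONE-Glo luminescence read after 30 min.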
# Rab9 promoter act – qHTS Assay for Rab9 Promoter Activators; 320,000 tested, 2.8% active; Huh7 Rab9 promoter-luciferase reporter, luminescence, 24 h; Potency, µM (top dose mostly 9.22 µM), without a hit: at the top dose activation, negative = inhibition, most hits filed as activators; also: % of control where 0% means no effect; nearly all actives have a fitted effect of over 60% in size
#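 Using Huh7 cells stably transfected with Rab9 promoter–luciferase, compounds were incubated 24 h at 37 °C, 5% CO2; luciferase luminescence was read 10 min after reagent addition.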
# SMN2 splice enh – qHTS Assay for Enhancers of SMN2 Splice Variant Expression | Potency, µM (top dose mostly 46.1 µM), for inactives: at the highest dose activity change, positive = activation, actives largely listed as activators | 210,000 tested, 2.8% active | HEK293 SMN2-luciferase splicing reporter, luminescence, 30-36 h | AID 1458, 2008; also: % of control where 0% means no effect; nearly all actives have a fitted effect of over 55% in size
#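 HEK293 cells carry an SMN2 minigene-luciferase reporter in which exon 7 inclusion puts luciferase in frame. Cells were seeded at 2000 cells/well, attached for 10-12 hours, then exposed to compounds for 30-36 hours at 37C before ONE-Glo luminescence.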
# * hit, by the source's call; u = inconclusive; x = not tested or not shown; [ ] = dose if it differs, or a comment. Calls follow the shape of the dose curve; as a rule, active = well fitted curve in the direction sought with a large enough effect; inconclusive = small, poorly fitted or top-dose-only effect, or another doubt; inactive = no such curve, though single readings can be large; an effect the other way counts as inactive or inconclusive. Potency is read from the fitted curve at half-maximal effect.
SMILES,FLuc counter,ELG1 genotox,NPC1 promoter act,ELG1 repair inh,Rab9 promoter act,SMN2 splice enh
Nc1cc(Cl)nc(N/N=C/c2ccccc2[N+](=O)[O-])n1,23.9µM*,24.5%,u,u,u,u
CC(C)CCNC(=S)Nc1ccc(Br)cc1,21.3µM*,2.1%,15.1%,u,20.5%,21.6%
O=C(NC(=O)c1ccccc1)Nc1ccc(-c2cnco2)cc1,u,14.5%,u,u,u,x
CCCc1cc(C(=O)Nc2cc(Cl)ccc2O)no1,10.7µM*,16.4µM*,u,u,u,x
COc1ccc(NC(=O)C2CCCN(S(=O)(=O)c3ccc4c(c3)CCCC(=O)N4)C2)cc1OC (centres undefined),-6.1%,x,x,x,x,x
O=C(NNC(=O)c1cc(-c2ccccc2)nc2ccccc12)Nc1cccc(Cl)c1,u,-21.3%,-2.5%,u,0.1%,-16.4%
COc1cc(OC)c(NS(=O)(=O)c2c(C(=O)N3CCC(C)CC3)c(C)n(C)c2C)cc1Cl,-6.5%,x,x,x,x,x
Cc1ccc(OCCn2c(C)nc3ccccc32)cc1,-12.2%,-0.1%,-1.2%,-6.1%,-4.6%,x
Cn1nnnc1SCCCNCc1cc(Br)ccc1OCc1ccccc1F,-6.9%,x,x,x,x,x
O=Nc1c(-c2c(O)[nH]c3ccccc23)[nH]c2ccccc12,x,x,4.61µM*,x,u,12.6µM*
N#C/C(=C\c1ccc(F)c(Br)c1)C(=O)NC1CC1,u,10.3µM*,3.16µM*,u,3.98µM*,x
COc1cccc(NC(=O)Nc2ccc3nsnc3c2)c1,7.57µM*,0.0%,u,u,2.82µM*,12.6µM*
O=C(Nc1ccc(CN2CCCCC2)cc1)c1cccc(F)c1,u,u,16.3%,u,22.9%,19.6%
CCCCCC(=O)/C=C/[C@@H]1[C@@H](C/C=C\CCCC(=O)O)[C@@H](O)C[C@H]1O,x,x,x,x,x,6.7%
COc1ccc(Cc2[nH]n3c(=O)cc(C)nc3c2-c2ccccc2)cc1,-5.0%,-11.0%,0.5%,u,-10.3%,-79.1%
O=C(Nc1ccc(N2CCOCC2)cc1)c1ccc2nc(-c3ccco3)c(-c3ccco3)nc2c1,-3.9%,6.3%,-0.8%,u,1.2%,5.4%
COC(=O)Cc1sc(-c2ccccn2)nc1-c1ccccc1,u,-11.5%,-1.1%,-6.0%,-2.8%,-13.5%
CN(C)CCn1c(CO)nc2c1c(=O)n(C)c(=O)n2C,x,x,x,x,x,-6.9%[9.22 µM]
CCOC(=O)c1[nH]c2ccccc2c1NC(=O)c1ccc(OC(C)C)cc1,-3.6%,x,x,x,x,-14.6%
COc1cc(C2NC(=O)N(C)C3=C2C(=O)N(c2ccccc2)C3)ccc1O (centres undefined),5.4%,x,x,x,x,7.8%
C=CCNc1nc(NCc2ccccc2)c(C#N)c2c1CN(C)CC2,1.0%,-2.5%,-4.5%,-22.9%,1.8%,22.4µM*
COC(=O)C(Cc1ccc(OC(=O)c2ccc(C)cc2)cc1)N1Cc2ccccc2C1=O (centres undefined),u,9.0%,u,u,u,15.8µM*
Cn1c(Cl)c(C(=O)Nc2ccccc2)c2ccccc21,15.1µM*,2.9%,u,19.3%,2.5%,-4.1%
CN(CC(=O)O)CC(=O)O,x,x,x,x,x,-18.3%[9.22 µM]
O=C(Nc1ccc(OCc2ccccc2)cc1)Nc1ccccc1C(=O)NCCCN1CCOCC1,19µM*,6.2%,1.3%,23.8%,4.6%,x
SMILES,FLuc counter,ELG1 genotox,NPC1 promoter act,ELG1 repair inh,Rab9 promoter act,SMN2 splice enh
Cn1ncc2c(Nc3ccc(Br)cc3)nc(Nc3ccc(Br)cc3)nc21,-11.8%,-7.2%,-4.4%,23.1µM*,-5.1%[1.84 µM],x
CC(=O)NC(CSC(CC(=O)c1ccco1)c1ccc(C)cc1)C(=O)O (centres undefined),4.26µM*,u,11.7%,u,u,-8.8%
Cc1cccc(-c2noc(C3CCCCC3)n2)c1,3.01µM*,x,x,x,x,24.5%
O=[N+]([O-])c1ccccc1/C=N/Nc1nccnc1Cl,26.9µM*,u,u,u,3.55µM*,22.0%
Cc1ccc(NC(=O)Nc2ccc(Cl)cn2)cc1,u,u,13.0%,u,3.98µM*,11.2µM*
CN(C(=O)CSc1nc2ccc(NC(=O)COc3ccc(F)cc3)cc2s1)c1ccccc1,-11.3%,x,x,x,x,x
Cc1ccc(-c2nc(NCc3ccco3)c3ccccc3n2)cc1,u,-0.9%,0.2%,3.2%,-5.8%,15.2%
COCC(C)n1c(C)cc(C(=O)CSc2nnnn2C2CCCC2)c1C (centres undefined),4.26µM*,u,u,u,u,x
Cc1cc(C)c2c(N)c(C(=O)N/N=C/c3cccs3)sc2n1,u,u,1.78µM*,u,1.58µM*,x
COc1ccc(Cl)cc1-c1n[nH]c(=S)n1Cc1ccccc1,1.2%,-2.6%,-1.8%,-2.0%,0.0%,x
c1ccc(-c2cnc(-c3cccnc3)o2)cc1,15.1µM*,u,u,u,u,6.2%
CCSc1nnc(NC(=O)c2ccccn2)s1,8.49µM*,16.4µM*,0.891µM*,u,u,3.98µM*
O=C(CSc1nnc(-c2ccccc2Cl)o1)Nc1ccc2c(c1)OCCO2,u,u,29.2%,u,u,14.1µM*
COc1ccc(OC)c(-c2cc(C(=O)Nc3cc(C)n(Cc4ccc(Cl)cc4)n3)no2)c1,4.8%,-8.7%,-8.8%,20.6µM*,-11.9%,-28.6%
CCN(CC)c1nc(-c2ccccn2)nc(-c2ccccc2)c1C#N,u,-11.6%,-26.4%,11.6µM*,-12.3%,-80.7%
NC(=O)Cc1ccc(Nc2nnc(-c3ccccc3)c3ccccc23)cc1,21.3µM*,7.5%,6.2%,15.3%,1.8%,-0.5%
CCN(Cc1ccccc1)C(=O)c1cc2c(=O)[nH]c3ccc(C)cc3c2s1,-9.5%,x,x,x,x,2.1%
Nc1ccc2nc(-c3ccc(Cl)cc3)[nH]c2c1,1.9µM*,16.4µM*,u,u,u,u
CC(=O)Nc1c(C(=O)Nc2ccc3c(c2)OCO3)oc2ccccc12,10.7µM*,u,2.82µM*,u,2.51µM*,x
CCOc1ccc(-c2cnc(NCc3ccc(OC)cc3OC)n2C)cc1,2.8%,x,x,x,x,0.3%
COc1ccc(-c2cc(-c3ccccc3)nc3ncnn23)cc1,-3.0%,-13.4%,-3.6%,u,-29.8%,-45.7%
O=C(CSc1nc(-c2ccccc2)c(-c2ccccc2)[nH]1)N1CCN(S(=O)(=O)c2ccccc2)CC1,0.8%,-5.9%,-1.0%,16.4µM*,-3.0%,-10.1%
